Screening results: PubChem, National Center for Advancing Translational Sciences (NCATS)
HBB splicing – hemoglobin beta splicing modulation. HBB splicing reporter cell assay, activation; EGFP reporter with mutant IVS2-654 intron; response scale: normalised to 500 nM splice-correcting PNA. Potency, µM (top dose mostly 46.1 µM), inactives show top-dose activation, most hits filed as activators. 65,000 tested, 0.06% active; further: potency means the concentration at half of the fitted maximal effect; 0% is about no effect
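Compounds were applied for 2 days to HeLa EGFP-654 cells, 500/well in Optimem with 2% FCS. The reporter's EGFP is disrupted by mis-splicing of beta-globin intron IVS2-654. Readout: summed well GFP fluorescence from 488 nm laser scanning; reference was 500 nM antisense […] 654 PNA.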
Luciferase inh – inhibitors of firefly luciferase; purified firefly luciferase, luminescence, 8 min; Potency, µM (doses to about 57.1 µM), for inactives: at the top dose activity change, negative = inhibition, usual class: inhibitors; 72,000 tested, 2.2% active; P08659; AID 411; further: potency means the concentration at half of the fitted maximal effect; on the % scale 0 is the no-effect control and ±100 the full control effect; nearly all actives have a fitted effect of over 40% in size
Target sequence (P08659 whole entry, looked up): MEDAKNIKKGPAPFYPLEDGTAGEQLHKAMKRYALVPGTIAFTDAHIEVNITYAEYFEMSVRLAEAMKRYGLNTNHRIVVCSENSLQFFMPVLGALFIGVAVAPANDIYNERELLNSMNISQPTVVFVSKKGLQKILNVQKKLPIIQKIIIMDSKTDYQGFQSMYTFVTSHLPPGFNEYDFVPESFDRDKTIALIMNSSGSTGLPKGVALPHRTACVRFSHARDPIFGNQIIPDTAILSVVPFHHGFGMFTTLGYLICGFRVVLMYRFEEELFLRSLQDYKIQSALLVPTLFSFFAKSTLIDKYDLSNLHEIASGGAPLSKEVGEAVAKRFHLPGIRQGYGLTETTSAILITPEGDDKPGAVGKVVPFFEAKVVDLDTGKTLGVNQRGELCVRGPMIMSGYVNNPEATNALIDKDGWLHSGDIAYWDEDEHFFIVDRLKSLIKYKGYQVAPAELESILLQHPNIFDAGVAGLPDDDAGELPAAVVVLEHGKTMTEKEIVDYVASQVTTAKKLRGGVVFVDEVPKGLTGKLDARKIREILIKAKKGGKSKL
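Compounds were tested as concentration series (qHTS) against purified P. pyralis luciferase with luciferin and 10 uM ATP in 50 mM imidazole pH 7.2, 50 mM KCl, 7 mM MgCl2, 0.01% Tween 20, 0.05% BSA. Luminescence was read after 8 min at ambient temperature.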
Epigenetic mod – epigenetic modulators derepressing GFP locus in mouse cells; AID 597; 68,000 tested, 0.09% active; Potency, µM (highest dose often 46.1 µM), for inactives: top-dose GFP derepression (activation); mouse C127i GFP locus derepression, cytometry, 30 h; further: % of control where 0% means no effect
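Locus derepression in mouse mammary C127i cells whose integrated CMV-GFP reporter is normally silent; GFP expression after 30 h compound treatment was quantified by counting fluorescent cells.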
Ub-GFP proteasome – ubiquitin-GFP accumulation via proteasome inhibition. Ubiquitin-GFP reporter cells, proteasome inhibition, GFP fluorescence; response scale: untreated = 0%, 10 µM MG-132 = 100%. Potency, µM (series often up to 45.9 µM), without a hit: at the top dose activation (GFP accumulation), usual class: activators. 67,000 tested, under 10 active. AID 526; active means well fitted activation curve with a large enough effect, not every such curve was filed as active; inconclusive means small, poorly fitted or top-dose-only effect, or another doubt; inactive means no such curve, though single readings can be large or run the other way; further: potency means the concentration at half of the fitted maximal effect
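U2OS cells stably expressing ubiquitin(G76V)-GFP, seeded overnight in 0.5% FBS medium, were exposed to compounds (qHTS, 46 uM to 2.9 nM) for 4 hr at 37 °C. GFP-positive cells were counted by laser cytometry (488 ex/515 em), normalized between basal and 10 uM MG-132.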
PK Bst – pyruvate kinase (B. stearothermophilus) modulation; 51,000 tested, 1.2% active; purified pyruvate kinase, luminescence ATP production; ribose 5-phosphate activator present at AC10; Potency, µM; in the data active means potency below about 11 µM; inconclusive means mostly about 12 µM to 25 µM;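 the screen sought inhibitors and activators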;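 further: potency means the concentration at half of the fitted maximal effect; scaled between full activation by ribose 5 phosphate and full inhibition by luteolin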
The depositor's hits bear a star; i = inactive; ? = inconclusive; . = no result given; [ ] = dose if it differs, or a comment. An excerpt weighted towards active compounds, which were near 2.6% of everything screened. Unless noted, the call rests on the fitted dose curve; in most records, active means well fitted curve in the direction sought with a large enough effect; inconclusive means small, poorly fitted or top-dose-only effect, or another doubt; inactive means no such curve, though single readings can be large; an effect the other way counts as inactive or inconclusive.

SMILES	HBB splicing	Luciferase inh	Epigenetic mod	Ub-GFP proteasome	PK Bst
CCOc1ccc(-n2c(-c3ccco3)n[nH]c2=S)cc1	0%[0.369 µM]	-7%	6%	.	9.4*
CCCCC(=O)Nc1cccc(-c2cn3ccsc3n2)c1	-1%	13µM*	-1%	-2%	i
CCc1ccc(NC(=O)c2cc(C(C)C)on2)cc1	-2%	13µM*	0%	4%	i
N#Cc1nc(-c2ccc(OCc3ccc(Cl)cc3)cc2)oc1NCc1cccnc1	4%[0.369 µM]	-2%	4%	-1%	2.7*
Oc1c(-c2cc(-c3ccco3)[nH]n2)ccc2ccccc12	4%	7.9µM*	2%	7%	8.3*
c1ccc(-c2ccc(-c3nc(-c4ccncc4)no3)cc2)cc1	-1%	3.2µM*	-2%	6%	.
CCOc1ccc2nc(NC(=O)c3ccoc3C)sc2c1	-1%[0.0738 µM]	1.6µM*	2%	16%[9.17 µM]	.
Brc1ccc(-c2nc(-c3ccncc3)no2)o1	0%	-2%	-1%	-1%	>57
CCCCOc1ccc(-c2nnc(-c3ccncc3)o2)cc1	-2%	0%	-2%	-1%	5.6*
O=C(Nc1ccccc1)c1ccccc1O	1%	20µM*	4%	-15%	.
Cc1nc2cc(NC(=O)Nc3nccs3)ccc2n1C	0%	6.3µM*	-3%	-1%	11*
O=C(COC(=O)CCC(=O)c1ccc2c(c1)OCCO2)NCc1ccc2c(c1)OCO2	-2%	25µM*	-1%	2%	.
Clc1cccc(Cl)c1Cn1cnc(=NCc2ccco2)c2[nH]cnc21	9%[0.369 µM]	-1%	2%	-1%	2.2*
Cc1nc(NC2CCCCC2)c2nc(-c3ccccc3)n(CCN(C)C)c2n1	-1%	.	.	-12%	.
C[C@H]1CC[C@H]2C(=O)N3[C@H](c4ccc(Br)cc4)[C@@H](C)CC[C@H]3C(=O)N2[C@@H]1c1ccc(Br)cc1	0%[9.22 µM]	0%[11.4 µM]	.	.	.
Fc1ccccc1OCCSc1nnnn1-c1ccccc1	0%	16µM*	-3%	4%	.
CCC(Cl)CC(Cl)C(Cl)C(Cl)C(Cl)C(C)Cl (centres undefined)	-1%	.	.	.	.
O=C(CCn1c(=O)sc2ccccc21)Nc1nccs1	-3%	20µM*	1%	0%	.
Brc1ccc(-c2cnnc(N3CCCC3)n2)cc1	.	-1%[25.5 µM]	0%[20.6 µM]	.	2.4*
Cc1cc(C)n(-c2nncc(-c3ccccc3)n2)n1	-1%[9.22 µM]	-6%	0%	15%	.
O=C1c2ccccc2C(=O)c2c(NC3CCCCC3)ccc(Nc3ccc(S(=O)(=O)O)cc3)c21	-2%[9.22 µM]	-13%[11.4 µM]	0%[9.22 µM]	5%[9.17 µM]	.
Clc1ccccc1-c1nc(-c2ccncc2)no1	3%[9.22 µM]	-24%[11.4 µM]	7%[9.22 µM]	5%[9.17 µM]	.
O=Nc1c2nc3ccccc3n(O)c-2c2ccccc12	5%	-6%	1%	-13%	7.3*
Cc1ccc(CNc2ccc(N3CCOCC3)cc2)s1	.	13µM*	-1%	1%	i
C=C1CC[C@@H]2[C@](C)(CC[C@@H](O)[C@]2(C)CO)[C@@H]1C/C=C1/C(=O)OC[C@H]1O	.	0%[11.4 µM]	7%[9.22 µM]	-1%	.
SMILES	HBB splicing	Luciferase inh	Epigenetic mod	Ub-GFP proteasome	PK Bst
CCCCCCC1Cc2cc(OC)c(OC)cc2C(C(C(=O)OCC)C(=O)OCC)O1 (centres undefined)	2%[9.22 µM]	.	.	.	.
CCCn1cnc2cc(NCc3cccc(OC)c3O)ccc21	-1%[1.84 µM]	16µM*	-5%	-2%	.
N=C1Sc2ccccc2C2=NCCCN12	2%	3.2µM*	0%	3%	.
CC(C)(C)C(=O)COC(=O)c1cccc(NC(=O)c2ccco2)c1	2%	-4%	-1%	0%	>57
CC1(C)S[C@@H]2[C@H](NC(=O)C3(N)CCCCC3)C(=O)N2[C@@H]1C(=O)O	1%[9.22 µM]	3%[11.4 µM]	10%[9.22 µM]	-3%[9.17 µM]	.
O=C(C1CCC(C(=O)N2CCc3ccccc32)CC1)N1CCc2ccccc21 (centres undefined)	1%	-2%	0%	4%	>57
CCCCCCc1ccc(-c2ccc(C#N)cc2)cc1	-1%	.	.	.	.
Cc1nc(Nc2nc3ccccc3o2)nc2c1CCC2	-1%	7.9µM*	0%	-5%	.
CCOc1ncccc1C(=O)Nc1ccc(-c2cn3ccsc3n2)cc1	0%[57.5 µM]	0%	0%	-2%	>57
C=C(Br)CN(C)CC(=C)Br	2%[9.22 µM]	2%[11.4 µM]	0%[9.22 µM]	-4%[9.17 µM]	.
COc1ccc(-c2nc3cnc(Nc4cccc(OC)c4)nc3n(Cc3cccs3)c2=O)cc1	4%	1%[11.4 µM]	3%[9.22 µM]	2%	.
Oc1ccccc1-c1cc(-c2ccccc2Cl)[nH]n1	0%	13µM*	-3%	-4%	?
Cc1ccc(-n2cc3c(=O)n(C)c(=O)n(C)c3c2)cc1C	1%[57.5 µM]	-16%	2%	3%	10*
Oc1ccc2cc(SSc3ccc4cc(O)ccc4c3)ccc2c1	-2%	.	.	.	.
CC(C)C(NC(=O)C1CCCCC1)C(=O)Nc1ccc2c(c1)OCCO2 (centres undefined)	-4%	13µM*	0%	2%	?
CC(=O)OC[C@@H]1O[C@@H](O/N=C2/C[C@@H](O)[C@@H](O)[C@@H]3[C@@H]4C(=O)N(C(C)(C)C)C(=O)[C@H]4CC[C@H]23)[C@H](OC(C)=O)[C@H](OC(C)=O)[C@@H]1OC(C)=O	-1%[9.22 µM]	3%[11.4 µM]	.	.	.
CCN(CC)CC#CCOC(=O)[C@@](O)(c1ccccc1)C1CCCCC1	1%[20.6 µM]	9%[25.5 µM]	-2%[20.6 µM]	4%[20.5 µM]	.
COc1ccc(C(=O)c2oc3ccc(OC)cc3c2N)cc1	0%	10µM*	0%	6%	.
Cc1cnc(C(=O)Nc2ccc3c(c2)CCC3)cn1	0%[57.5 µM]	16µM*	-1%	-5%	i
COCCc1ccc(OC[C@H](O)CNC(C)C)cc1	2%[20.6 µM]	-2%[25.5 µM]	3%[20.6 µM]	-8%[20.5 µM]	.
CCC(=O)N[C@@H]1CCc2cccc(OC)c2C1	.	25µM*	-1%	-4%	.
Cc1ccnc(NC(=O)Nc2cccc(F)c2)c1	.	3.2µM*	-1%	0%	i
